Rows were chosen to be rich in hits. Some 2.2% of all compounds tested hit in one or more screens of this group.
IEC-6 cytotox: cytotoxicity in IEC-6 intestinal epithelial cells, primary screen, cytotoxicity control for KLF5 inhibitor project, cell-based, luminescence; IEC-6 cytotoxicity, luminescence viability; inhibition, % at 5 µM; 290,000 compounds, 0.78% hits; AID 1825, 2009; in the data active = inhibition above about 22%
BaF3 parental: parental Ba/F3 cell viability inhibition, counter-screen for JAK2V617F inhibitor project, murine pro-B, CellTiter-Glo luminescence; CellTiter-Glo ATP luminescence; inhibition, % at 5.6 µM; 220,000 compounds, 1.1% hits; AID 1486, 2009;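 active = inhibition above a per-campaign cutoff, the mean inhibition of all tested compounds plus 3 SD, cut at about 27% in these data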
aSyn UTR inh: MLPCN primary screen, SNCA 5' untranslated region | inhibition, % (tested at 7.5 µM) | AID 1813, 2009 | 300,000 compounds, 0.82% hits | alpha-synuclein 5'UTR reporter, inhibitor activity; in the data active = inhibition above about 60%;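 note: H4 neuroglioblastoma cells stably carrying SNCA 5'UTR luciferase fusion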
APP 5UTR inh: inhibitors of APP translation via 5'UTR reporter, primary screen, APP 5'UTR luciferase, SH-SY5Y cells | SH-SY5Y APP 5'UTR-luciferase reporter, luminescence | inhibition, % at 2 µM | 190,000 compounds, 0.82% hits | AID 1285, 2008;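 active = inhibition above a set limit, derived from the sample mean plus 3 SD, cut at about 45% in these data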
Ba/F3 V617F tox: reduced viability of JAK2V617F-dependent Ba/F3 cells, primary screen, JAK2V617F inhibitor project, cell-based, Ba/F3 EpoR-JAK2V617F, luminescence; inhibition, % at 5.6 µM; AID 1446, 2008; 220,000 compounds, 1.1% hits; ATP luminescence;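 active = inhibition above the campaign mean plus 3 SD over all tested compounds, cut at about 24% in these data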;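 note: cytokine-independent growth of Ba/F3 cells driven by EpoR plus mutant JAK2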
KLF5 inhibitor: KLF5 expression inhibitors, primary screen, DLD-1 cells, luminescence; DLD-1 KLF5 promoter-luciferase reporter; inhibition, % at 5 µM; 290,000 compounds, 0.23% hits; AID 1700, 2009;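 active = inhibition above a per-plate limit of that plate's mean compound inhibition plus 3 SD, cut at about 60% in these data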;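 note: higher means less KLF5 promoter-driven luciferase light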
BaF3 tox 2: parental Ba/F3 cell viability inhibition, counter-screen for JAK2V617F inhibitor project, murine pro-B, CellTiter-Glo luminescence; 580 compounds, 31% hits; shares compounds with Ba/F3 V617F tox; inhibition, % at 5.6 µM; AID 1520, 2009; cells kept alive by added IL-3;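 active = cell growth inhibition above the hit limit set in the earlier mutant JAK2 cell screen, cut at about 27% in these data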
JAK2V617F confrm: viability loss in Ba/F3 EpoR-JAK2V617F cells, confirmation, JAK2V617F inhibitor project, cell-based, luminescence, triplicate; CellTiter-Glo luminescence; AID 1521, 2009; 580 compounds, 66% hits; shares compounds with Ba/F3 V617F tox; inhibition, % at 5.6 µM;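 active = mean inhibition above the hit cutoff derived in the earlier primary screen, cut at about 25% in these data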;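 note: higher means lower luminescence from reduced cell ATP and viability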
Hits are given with their value; 0 = inactive; - = not tested or not shown.

SMILES	IEC-6 cytotox	BaF3 parental	aSyn UTR inh	APP 5UTR inh	Ba/F3 V617F tox	KLF5 inhibitor	BaF3 tox 2	JAK2V617F confrm
NC1=NC2(CCCCC2)N(c2ccc(F)cc2)C(N)=N1	0	0	0	0	24	0	0	33
O=C(O)c1ccc(N/N=C/c2ccc(-c3ccc(Cl)cc3Cl)o2)cc1	0	0	0	-	30	0	45	33
CN(Cc1ccccc1)C(=O)COC(=O)c1cncc(Br)c1	0	0	0	0	0	0	-	-
Cc1cccc(C2c3[nH]c4ccccc4c3CCN2Cc2ccc(C)s2)n1 (configuration not stated)	0	0	0	0	27	0	0	0
CCN(Cc1ccccc1)S(=O)(=O)c1c(C(=O)N2CCCC2)c(C)n(C)c1C	0	-	0	-	-	0	-	-
CN(Cc1ccccc1)C(=O)COC(=O)c1ccc(Cl)c(N)c1	0	0	0	0	94	0	0	0
Cn1c(SCC(=O)O)nnc1-c1cccc(NC(=O)c2cccc3ccccc23)c1	0	0	0	-	0	0	-	-
CS(=O)(=O)N1CCN(c2ccccc2NC(=O)CSc2ccc(Cl)cc2)CC1	0	0	0	0	0	0	-	-
CC1CCCN(CCCNC(=O)c2cc3c(Cl)nc4ccccc4c3s2)C1 (configuration not stated)	0	0	0	0	63	0	0	85
CCCn1c(CN(C)Cc2ccccc2)nc2c1c(=O)n(C)c(=O)n2C	0	0	0	0	35	0	0	58
CCc1nnc(NC(=O)c2ccncc2)s1	0	0	0	0	0	0	-	-
CCOC(=O)Cn1c2c(c(=N)c3c1CCC3)CCC2	0	0	0	0	0	0	-	-
O=C(Nc1cccc([N+](=O)[O-])c1)c1cc2ccccc2cc1O	0	0	0	-	24	0	64	75
Oc1ccccc1OCCOc1ccccc1OCCOc1ccccc1O	0	0	0	0	26	0	0	71
CC1(C)CC(=O)c2cnc(NC(=O)CCc3ccccc3)nc2C1	0	0	0	0	95	0	0	0
O=C(CCl)N(C/C=C/c1ccccc1)c1ccc2c(c1)OCCO2	0	0	0	0	40	0	0	94
Cc1ccc(S(=O)(=O)CCC(=O)OCC(=O)N(Cc2ccccc2)C(C)C)cc1	-	-	0	-	-	-	-	-
CC(=O)Nc1ccc(NC(=O)CS(=O)(=O)Cc2ccccc2)cc1	0	-	0	-	-	0	-	-
O=[N+]([O-])c1cc(S(=O)(=O)NCCN2CCOCC2)ccc1Sc1nnnn1-c1ccccc1	0	0	0	0	46	0	27	96
Cc1ccc(NC(=O)CCC(=O)c2cccs2)nc1	-	-	0	-	-	-	-	-
NS(=O)(=O)c1ccc(Sc2nc3ccccc3s2)c([N+](=O)[O-])c1	0	0	67	-	65	0	36	93
COc1ccccc1C(C[N+](=O)[O-])c1c(N)n(C)c(=O)n(C)c1=O (configuration not stated)	0	0	0	-	37	0	0	96
COCCN(CC(=O)NCC1CCCO1)C(=O)CCC(=O)Nc1cc(C)on1 (configuration not stated)	0	0	0	0	35	0	0	0
Cc1ccnc(NC(=O)c2ccc3[nH]c(=O)c(=O)[nH]c3c2)c1	0	-	0	-	-	0	-	-
Cc1[nH]c2ccccc2c(=O)c1C(=O)/C=C/c1ccccc1	0	0	0	-	59	0	0	96
SMILES	IEC-6 cytotox	BaF3 parental	aSyn UTR inh	APP 5UTR inh	Ba/F3 V617F tox	KLF5 inhibitor	BaF3 tox 2	JAK2V617F confrm
COc1ccc(C(=O)Nn2c(SCC(=O)NC3CCCC3)nc3ccccc3c2=O)cc1	0	0	0	0	0	0	-	-
Nc1ncnc2c1ncn2[C@@H]1O[C@H](CO)[C@@H](O)[C@@H]1O	-	-	0	-	-	-	-	-
COc1ccc(OC)c(NS(=O)(=O)c2ccc(SC)cc2)c1	0	0	0	0	30	0	0	70
COc1ccc(-c2ccc(SC)nn2)cc1	0	0	75	0	24	0	32	30
Cc1ccc(CC(=O)NCc2cccnc2)cc1	0	0	0	0	58	0	0	0
CCN(CC)S(=O)(=O)c1cccc(-n2c(O)c(C=Nc3ccccc3C(=O)O)c3ccccc3c2=O)c1	0	0	0	-	26	0	0	55
CC(C)C[C@H](NC(=O)N1c2ccccc2NC(=O)[C@@H]1C(C)C)C(=O)N1CCC[C@@H]1C(=O)O	0	-	0	-	-	0	-	-
COc1cc(CNCCc2ccc(S(N)(=O)=O)cc2)ccc1OCc1ccc(Cl)cc1	0	0	0	0	0	0	-	-
Cc1ccc(S(=O)(=O)N(C)c2ccc(OCC(=O)N3CCCCC3)cc2)cc1	0	-	0	-	-	0	-	-
Nc1c(C(=O)OCC2CCCO2)c2nc3ccccc3nc2n1-c1ccc2c(c1)OCCO2 (configuration not stated)	0	0	0	0	96	0	0	0
Cc1onc(-c2ccccc2)c1C(=O)Nc1nnc(COc2ccc(Cl)cc2)s1	0	0	0	0	0	0	-	-
CC(=O)Nc1ccc(OCCOc2ccc(/C=C3\C(=N)N4N=C(C(C)C)SC4=NC3=O)cc2)cc1	0	-	0	-	-	0	-	-
Cc1csc(NC(=O)c2cc3c(s2)CCCC3)n1	0	0	0	0	0	0	-	-
O=C(NCc1ccc(F)cc1)C(c1ccccc1)c1ccccc1	0	-	0	-	-	0	-	-
COc1cc2c(cc1NC(=O)c1ccc(C)c([N+](=O)[O-])c1)oc1ccccc12	0	0	0	0	0	0	-	-
CC1=CC(C)C2(CO)COC(c3ccccc3O)C1C2C (configuration not stated)	0	0	0	0	58	0	0	0
O=C(c1csc2ccccc12)N1CCCCCC1	0	0	0	0	28	0	0	36
Cn1c(=N)n(CC(O)c2cccc3ccccc23)c2ccccc21 (configuration not stated)	0	0	0	0	41	0	0	28
CCCCCCCOc1ccc(OC(=O)c2ccncc2)cc1	0	0	0	0	52	0	65	93
COc1ccccc1N1C(N)=NC(N)=NC12CCCCC2	0	-	0	-	-	0	-	-
COc1ccc(N=c2cc(-c3ccc(OC)cc3)oc3ccccc23)cc1	0	0	0	0	0	0	-	-
c1ccc(-c2nc(-c3ccccn3)no2)cc1	0	0	0	0	25	0	29	0
